Test results taken from PubChem BioAssay (NCATS).
Results filed as inconclusive are left out. Unmarked numbers belong to inactive results. Activity calls are given as the source filed them. Calls come from the whole dose curve; as a rule, active = well fitted curve in the direction sought with a large enough effect; inconclusive = small, poorly fitted or top-dose-only effect, or another doubt; inactive = no such curve, though single readings can be large; an effect the other way counts as inactive or inconclusive.

Test: qHTS assay to identify small molecule inhibitors of chordoma cells - UCH-1 (AID 1259355); note: nearly all actives have a fitted effect of over 55% in size; note: potency is the fitted concentration of half-maximal effect
Settings: UCH-1 chordoma viability, CellTiter-Glo, 48 h, combination, with auranofin plus four topoisomerase inhibitors; series mostly up to 46.1 µM; activity, negative = inhibition: at the top concentration
Summary of the method: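 Screening used approved and investigational drugs in 15-point titration against 800 seeded cells per well. A fixed combination of auranofin with camptothecin, doxorubicin, rubitecan and topotecan followed compound addition, and growth was scored by CellTiter-Glo after 48hr.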
% is set by controls: 0 for no effect and ±100 for the full control effect.

Compound | activity, negative = inhibition | Potency
Nc1ccc(S(=O)(=O)Nc2cnc3ccccc3n2)cc1 | -28.6% | 
Cc1c[nH]c2ccccc12 | -10.2% | 
CC1=C(C(=O)O)N2C(=O)[C@@H](NC(=O)[C@H](N)c3ccccc3)[C@H]2SC1 | -0.083% | 
CN(C)C(=O)Nc1ccc(Cl)c(Cl)c1 | 0.376% | 
CC(=O)Nc1ccc(OCC(O)CNC(C)C)cc1 (configuration not stated) | -10.3% | 
CO[C@H]1C=CO[C@@]2(C)Oc3c(C)c(O)c4c(O)c(c(/C=N/N5CCN(C)CC5)c(O)c4c3C2=O)NC(=O)/C(C)=C\C=C[C@H](C)[C@H](O)[C@@H](C)[C@@H](O)[C@@H](C)[C@H](OC(C)=O)[C@@H]1C | -8.88% | 
O=C(Nc1cccc(C2=NCCN2)c1)Nc1cccc(C2=NCCN2)c1 | 6.95% | 
O=C1c2cccc3c2[C@H](CCC3)CN1[C@@H]1CN2CCC1CC2 | -24.7% | 
C#C[C@]1(O)CC[C@H]2[C@@H]3CCc4cc(OC)ccc4[C@H]3CC[C@@]21C | 1.15% | 
O=C1OC2(c3ccccc31)c1cc(Br)c(O)c(Br)c1Oc1c2cc(Br)c(O)c1Br | -6.69% | 
O=C(N/N=C/c1ccc([N+](=O)[O-])o1)c1ccc(O)cc1 | 2.03% [at 20.6 µM] | 
CC(=O)O[C@]1(C(C)=O)CC[C@H]2[C@@H]3C=C(C)C4=CC(=O)CC[C@]4(C)[C@H]3CC[C@@]21C | -17.8% [at 20.6 µM] | 
NCc1ccccc1Sc1ccccc1CO | -12.8% | 
COc1ccc(C(=O)c2ccccc2O)c(O)c1 | 7.02% [at 20.6 µM] | 
O=C(O)c1ccc(S(=O)(=O)N(Cl)Cl)cc1 | -20.3% | 
COc1ccc(-c2cc(C(F)F)nn2-c2ccc(S(N)(=O)=O)cc2)cc1F | 5.16% | 
CCC1Nc2cc(Cl)c(S(N)(=O)=O)cc2S(=O)(=O)N1 (configuration not stated) | -25.6% | 
CC(=O)N[C@@H](CCC(=O)O)C(=O)O | -17.6% | 

Compound | activity, negative = inhibition | Potency
CC(=O)Oc1ccc(C)cc1 | -4.51% | 
NS(=O)(=O)c1ccc(Cl)c(S(N)(=O)=O)c1 | -31.5% | 
CN1CCC[C@@H]1CCO[C@](C)(c1ccccc1)c1ccc(Cl)cc1 | 0.555% | 
COc1cc(NS(=O)(=O)c2ccc(N)cc2)ncn1 | 2.73% [at 20.6 µM] | 
Cc1ncc(CO)c(C=O)c1O | -9.86% | 
CCOC(=O)C(C#N)=C(c1ccccc1)c1ccccc1 | -12% | 
CCCCc1cc2ccccc2c(OCCN(C)C)n1 | 1.3% [at 20.6 µM] | 
CC(C)Cc1ccc(CC(=O)O)cc1 | 2.2% | 
CC(O)Cn1cnc2c1c(=O)n(C)c(=O)n2C (configuration not stated) | -8.8% [at 20.6 µM] | 
O=C1[C@H](CC[C@H](O)c2ccc(F)cc2)[C@@H](c2ccc(O)cc2)N1c1ccc(F)cc1 | -14.6% | 
CCN(CC)CCOC(=O)C1(c2ccccc2)CCCC1 | -1.94% | 
O=C(Nc1ncc([N+](=O)[O-])s1)c1cccs1 |  | 14.1 µM (active)
CC(C)n1c(/C=C/[C@@H](O)C[C@@H](O)CC(=O)O)c(-c2ccc(F)cc2)c2ccccc21 | -22.5% | 
CCN(CC)CCOC(=O)C(Cc1cccc2ccccc12)CC1CCCO1 (configuration not stated) | 9.88% [at 20.6 µM] | 
CC1CCc2c(N3CCC(O)CC3)c(F)cc3c(=O)c(C(=O)O)cn1c23 (configuration not stated) | -14.8% | 
Cc1cn([C@H]2C[C@H](F)[C@@H](CO)O2)c(=O)[nH]c1=O | -4.35% | 
CC(C)(C)NCC(O)COc1cccc2c1C[C@H](O)[C@H](O)C2 (some centres not stated) | -4.63% [at 20.6 µM] | 
COc1cc([C@H]2Oc3cc([C@H]4Oc5cc(O)cc(O)c5C(=O)[C@@H]4O)ccc3O[C@@H]2CO)ccc1O | -16.7% | 

Test: qHTS assay to identify small molecule inhibitors of chordoma cells - UCH-2 (AID 1259356)
Settings: UCH-2 chordoma viability, CellTiter-Glo ATP luminescence, 48 h; series mostly up to 46.1 µM; activity change, negative = inhibition: at the top concentration

Compound | activity change, negative = inhibition
Nc1ccc(S(=O)(=O)Nc2cnc3ccccc3n2)cc1 | -1.42%
Cc1c[nH]c2ccccc12 | 6.3%
CC1=C(C(=O)O)N2C(=O)[C@@H](NC(=O)[C@H](N)c3ccccc3)[C@H]2SC1 | 12.1%
CN(C)C(=O)Nc1ccc(Cl)c(Cl)c1 | -15.8%
CC(=O)Nc1ccc(OCC(O)CNC(C)C)cc1 (configuration not stated) | 2.94%
CO[C@H]1C=CO[C@@]2(C)Oc3c(C)c(O)c4c(O)c(c(/C=N/N5CCN(C)CC5)c(O)c4c3C2=O)NC(=O)/C(C)=C\C=C[C@H](C)[C@H](O)[C@@H](C)[C@@H](O)[C@@H](C)[C@H](OC(C)=O)[C@@H]1C | 0.574%
O=C(Nc1cccc(C2=NCCN2)c1)Nc1cccc(C2=NCCN2)c1 | 7.27%
O=C1c2cccc3c2[C@H](CCC3)CN1[C@@H]1CN2CCC1CC2 | -3.04%
C#C[C@]1(O)CC[C@H]2[C@@H]3CCc4cc(OC)ccc4[C@H]3CC[C@@]21C | 5.67%
O=C1OC2(c3ccccc31)c1cc(Br)c(O)c(Br)c1Oc1c2cc(Br)c(O)c1Br | -23.3%
O=C(N/N=C/c1ccc([N+](=O)[O-])o1)c1ccc(O)cc1 | -1.12% [at 20.6 µM]
CC(=O)O[C@]1(C(C)=O)CC[C@H]2[C@@H]3C=C(C)C4=CC(=O)CC[C@]4(C)[C@H]3CC[C@@]21C | 0.857% [at 20.6 µM]
NCc1ccccc1Sc1ccccc1CO | 18.6%
COc1ccc(C(=O)c2ccccc2O)c(O)c1 | 9.67% [at 20.6 µM]
O=C(O)c1ccc(S(=O)(=O)N(Cl)Cl)cc1 | 1.23%
COc1ccc(-c2cc(C(F)F)nn2-c2ccc(S(N)(=O)=O)cc2)cc1F | 15.6%
CCC1Nc2cc(Cl)c(S(N)(=O)=O)cc2S(=O)(=O)N1 (configuration not stated) | 16.2%
CC(=O)N[C@@H](CCC(=O)O)C(=O)O | 0.093%

Compound | activity change, negative = inhibition
CC(=O)Oc1ccc(C)cc1 | 6.74%
NS(=O)(=O)c1ccc(Cl)c(S(N)(=O)=O)c1 | 9.08%
CN1CCC[C@@H]1CCO[C@](C)(c1ccccc1)c1ccc(Cl)cc1 | -22.3%
COc1cc(NS(=O)(=O)c2ccc(N)cc2)ncn1 | -0.684% [at 20.6 µM]
Cc1ncc(CO)c(C=O)c1O | -0.264%
CCOC(=O)C(C#N)=C(c1ccccc1)c1ccccc1 | 5.69%
CCCCc1cc2ccccc2c(OCCN(C)C)n1 | 5.28% [at 20.6 µM]
CC(C)Cc1ccc(CC(=O)O)cc1 | -3.13%
CC(O)Cn1cnc2c1c(=O)n(C)c(=O)n2C (configuration not stated) | -1.21% [at 20.6 µM]
O=C1[C@H](CC[C@H](O)c2ccc(F)cc2)[C@@H](c2ccc(O)cc2)N1c1ccc(F)cc1 | -2.03%
CCN(CC)CCOC(=O)C1(c2ccccc2)CCCC1 | 2.23%
O=C(Nc1ncc([N+](=O)[O-])s1)c1cccs1 | -25.8%
CC(C)n1c(/C=C/[C@@H](O)C[C@@H](O)CC(=O)O)c(-c2ccc(F)cc2)c2ccccc21 | -10.8%
CCN(CC)CCOC(=O)C(Cc1cccc2ccccc12)CC1CCCO1 (configuration not stated) | -2.96% [at 20.6 µM]
CC1CCc2c(N3CCC(O)CC3)c(F)cc3c(=O)c(C(=O)O)cn1c23 (configuration not stated) | 6.38%
Cc1cn([C@H]2C[C@H](F)[C@@H](CO)O2)c(=O)[nH]c1=O | 7.34%
CC(C)(C)NCC(O)COc1cccc2c1C[C@H](O)[C@H](O)C2 (some centres not stated) | 15% [at 20.6 µM]
COc1cc([C@H]2Oc3cc([C@H]4Oc5cc(O)cc(O)c5C(=O)[C@@H]4O)ccc3O[C@@H]2CO)ccc1O | 0.252%
